Reference: PubChem BioAssay (EPA / NIEHS)
Inconclusive results are not listed. Active and inactive are the calls of the source. The calls were made as follows, unless noted: active = hit-call score of the fitted dose curve at least 0.9, where 1 is the maximum; inconclusive = response in the unintended direction; inactive = score below 0.9.

Experiments:
[1] = read-out: E-selectin (Homo sapiens) (UniProt P16581); test: BSK_3C_Eselectin: BioMAP Diversity Plus: 3C Assay for Eselectin Biomarker Activity (AID 2283015; active = hit-call score of the fitted dose curve at least 0.9, where 1 is the maximum; inactive = score below 0.9); conditions: primary human endothelial cells (HUVEC); actives raise or lower the signal
In short: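 Primary human umbilical vein endothelial cells (3C system) were dosed with chemical and cell-surface E-selectin measured by ELISA 24 h later. Bidirectional curve fitting used DMSO as negative control and baseline.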

[2] = read-out: Interleukin-1 alpha (IL1a), IL1A (gene 3552); test: BSK_BE3C_IL1a: BioMAP Diversity Plus: BE3C Assay for Interleukin-1 alpha (IL1a) Biomarker Activity (AID 2283016; active = hit-call score of the fitted dose curve at least 0.9, where 1 is the maximum; inactive = score below 0.9); conditions: primary human bronchial epithelial cells; actives raise or lower the signal
In short: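 BE3C primary human bronchial epithelium; cpd 24 h; IL-1a by ELISA; bidirectional fit vs DMSO; parallel SRB (0.1% SRB, 10% TCA fix, 560 nm) for cytotoxicity.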

[3] = read-out: Monocyte Chemoattractant Protein-1 (MCP1), CCL2 (gene 6347); test: BSK_3C_MCP1: BioMAP Diversity Plus: 3C Assay for Monocyte Chemoattractant Protein-1 (MCP1) Biomarker Activity (AID 2283017; active = hit-call score of the fitted dose curve at least 0.9, where 1 is the maximum; inactive = score below 0.9); conditions: primary human endothelial cells (HUVEC); actives raise or lower the signal
In short: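 Primary human umbilical vein endothelial cells (3C system) were exposed to test chemical for 24 h, after which MCP-1 was quantified by ELISA. Activity was fitted bidirectionally against DMSO as negative control and baseline.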

[4] = read-out: Monocyte Chemoattractant Protein-1 (MCP1), CCL2 (gene 6347); test: BSK_4H_MCP1: BioMAP Diversity Plus: 4H Assay for Monocyte Chemoattractant Protein-1 (MCP1) Biomarker Activity (AID 2283018; active = hit-call score of the fitted dose curve at least 0.9, where 1 is the maximum; inactive = score below 0.9); conditions: primary human endothelial cells (HUVEC); actives raise or lower the signal
In short: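 ELISA read-out of MCP-1 from human vascular endothelial primary cells taken at 24 hours after compound exposure. Activity was fitted in both directions relative to DMSO, which served as negative control.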

[5] = read-out: Human Leukocyte Antigen - DR isotype (HLADR), HLA-DRA (gene 3122); test: BSK_3C_HLADR: BioMAP Diversity Plus: 3C Assay for Human Leukocyte Antigen - DR isotype (HLADR) Biomarker Activity (AID 2283019; active = hit-call score of the fitted dose curve at least 0.9, where 1 is the maximum; inactive = score below 0.9); conditions: primary human endothelial cells (HUVEC); actives raise or lower the signal
In short: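 Primary human umbilical vein endothelial cells (3C system) were dosed with compound and cell-surface HLA-DR was quantified by ELISA at 24 h. Activity was fitted bidirectionally against DMSO as negative control and baseline.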

[6] = read-out: Interleukin-8 (IL8), CXCL8 (gene 3576); test: BSK_3C_IL8: BioMAP Diversity Plus: 3C Assay for Interleukin-8 (IL8) Biomarker Activity (AID 2283020; active = hit-call score of the fitted dose curve at least 0.9, where 1 is the maximum; inactive = score below 0.9); conditions: primary human endothelial cells (HUVEC); actives raise or lower the signal
In short: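 ELISA read-out of IL-8 from human umbilical vein endothelium, measured 24 h after chemical dosing. Activity is expressed relative to DMSO negative control, with both increases and decreases fitted.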

[7] = target: human RAR-related Orphan Receptor gamma (RORg), RORC (gene 6097) (UniProt P51449); test: ATG_RORg_TRANS: Attagene TRANS-FACTORIAL HepG2 Assay for human RAR-related Orphan Receptor gamma (RORg) (AID 2283011)
Chain of human RAR-related Orphan Receptor gamma (RORg), RORC (gene 6097) (P51449 whole entry, looked up, the tested form may be a part): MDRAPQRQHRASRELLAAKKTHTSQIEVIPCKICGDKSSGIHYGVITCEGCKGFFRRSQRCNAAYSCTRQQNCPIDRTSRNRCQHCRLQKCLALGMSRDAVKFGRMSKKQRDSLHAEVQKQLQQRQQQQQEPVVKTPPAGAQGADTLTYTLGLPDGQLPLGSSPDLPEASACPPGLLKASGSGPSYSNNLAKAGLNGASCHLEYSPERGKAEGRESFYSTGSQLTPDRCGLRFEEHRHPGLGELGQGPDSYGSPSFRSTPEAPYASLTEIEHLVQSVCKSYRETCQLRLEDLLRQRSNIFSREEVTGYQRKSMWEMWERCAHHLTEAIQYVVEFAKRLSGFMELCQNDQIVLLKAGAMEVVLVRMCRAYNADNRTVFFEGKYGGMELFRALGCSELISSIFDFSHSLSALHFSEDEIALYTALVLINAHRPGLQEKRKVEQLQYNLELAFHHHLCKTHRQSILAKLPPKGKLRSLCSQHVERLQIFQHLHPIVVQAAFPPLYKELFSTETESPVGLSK
In short: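 Readout: reporter transcript induction (RT-PCR, fluorescent primer extension, capillary electrophoresis) after 24 h compound exposure of transiently transfected HepG2 cells carrying a RORg-Gal4 chimera and GAL4-UAS reporters; DMSO served as baseline, with increasing signal fitted.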

[8] = target: Retinoic acid receptor RXR-alpha (Homo sapiens) (UniProt P19793); test: ATG_RXRa_TRANS: Attagene TRANS-FACTORIAL HepG2 Assay for human Retinoid X Receptor alpha (RXRa) (AID 2283012)
Chain of Retinoic acid receptor RXR-alpha (Homo sapiens) (P19793 whole entry, looked up, the tested form may be a part): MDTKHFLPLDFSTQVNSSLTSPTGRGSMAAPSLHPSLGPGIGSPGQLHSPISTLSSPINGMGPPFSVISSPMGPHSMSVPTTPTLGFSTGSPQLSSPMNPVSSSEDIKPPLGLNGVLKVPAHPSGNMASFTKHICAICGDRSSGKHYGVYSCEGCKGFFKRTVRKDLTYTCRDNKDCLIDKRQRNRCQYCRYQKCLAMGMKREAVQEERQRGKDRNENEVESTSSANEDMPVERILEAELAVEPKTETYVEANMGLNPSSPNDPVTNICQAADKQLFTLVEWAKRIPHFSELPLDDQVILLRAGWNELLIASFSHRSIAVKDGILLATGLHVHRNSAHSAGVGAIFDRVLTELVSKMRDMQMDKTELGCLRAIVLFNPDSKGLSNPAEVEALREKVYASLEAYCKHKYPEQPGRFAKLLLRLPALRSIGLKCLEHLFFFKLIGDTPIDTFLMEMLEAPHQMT
In short: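 Transient transfection of human HepG2 with multiple GAL4-UAS reporter constructs; 24 h compound exposure; total RNA isolated, reverse-transcribed, PCR-amplified, 6-FAM labelled, HpaI-cut, resolved by capillary electrophoresis. Positive-direction fit versus DMSO.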

[9] = target: human Retinoid X Receptor beta (RXRb), RXRB (gene 6257) (UniProt P28702); test: ATG_RXRb_TRANS: Attagene TRANS-FACTORIAL HepG2 Assay for human Retinoid X Receptor beta (RXRb) (AID 2283013)
Chain of human Retinoid X Receptor beta (RXRb), RXRB (gene 6257) (P28702 whole entry, looked up, the tested form may be a part): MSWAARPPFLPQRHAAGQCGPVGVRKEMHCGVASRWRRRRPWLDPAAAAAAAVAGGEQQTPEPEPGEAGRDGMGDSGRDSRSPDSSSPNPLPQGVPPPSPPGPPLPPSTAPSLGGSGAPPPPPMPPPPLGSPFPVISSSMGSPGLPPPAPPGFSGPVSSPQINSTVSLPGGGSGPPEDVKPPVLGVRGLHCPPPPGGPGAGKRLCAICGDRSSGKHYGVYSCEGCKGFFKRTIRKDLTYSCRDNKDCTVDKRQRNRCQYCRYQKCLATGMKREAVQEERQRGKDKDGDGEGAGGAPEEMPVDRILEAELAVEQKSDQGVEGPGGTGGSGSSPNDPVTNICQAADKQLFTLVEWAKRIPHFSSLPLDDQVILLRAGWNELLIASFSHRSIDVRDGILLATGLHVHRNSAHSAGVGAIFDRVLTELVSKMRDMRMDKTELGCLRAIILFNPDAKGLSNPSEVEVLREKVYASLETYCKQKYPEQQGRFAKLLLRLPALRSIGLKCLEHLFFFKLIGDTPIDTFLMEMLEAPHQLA
In short: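 Transfect HepG2 with GAL4-UAS multi-reporter constructs (chimeric NR-Gal4, TRANS format); dose compound 24 h; isolate RNA, RT-PCR, FAM primer extension, HpaI digest; quantify by capillary electrophoresis; positive direction vs DMSO.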

[10] = target: human Thyroid Receptor alpha (THRa1), THRA (gene 7067) (UniProt P10827); test: ATG_THRa1_TRANS: Attagene TRANS-FACTORIAL HepG2 Assay for human Thyroid Receptor alpha (THRa1) (AID 2283014)
Chain of human Thyroid Receptor alpha (THRa1), THRA (gene 7067) (P10827 whole entry, looked up, the tested form may be a part): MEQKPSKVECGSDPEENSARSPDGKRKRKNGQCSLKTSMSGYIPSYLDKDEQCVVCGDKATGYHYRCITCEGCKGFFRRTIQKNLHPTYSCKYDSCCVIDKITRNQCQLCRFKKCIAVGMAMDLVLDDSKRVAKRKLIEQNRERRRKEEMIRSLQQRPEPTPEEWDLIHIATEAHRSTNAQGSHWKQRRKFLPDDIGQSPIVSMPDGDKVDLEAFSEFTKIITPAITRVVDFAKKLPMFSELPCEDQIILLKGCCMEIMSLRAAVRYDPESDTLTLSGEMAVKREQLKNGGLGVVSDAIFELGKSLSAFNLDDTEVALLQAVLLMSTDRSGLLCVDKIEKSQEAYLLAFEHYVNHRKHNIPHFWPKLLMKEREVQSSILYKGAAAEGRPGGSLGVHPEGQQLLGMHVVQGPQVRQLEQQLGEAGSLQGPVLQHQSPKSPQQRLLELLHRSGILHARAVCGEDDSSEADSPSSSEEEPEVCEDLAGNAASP
In short: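 HepG2 cells transiently transfected with multiplexed GAL4-UAS reporter units for exogenous chimeric THRa1-Gal4; reporter mRNA measured 24 h after dosing by RT-PCR, 6-FAM labelling, HpaI digestion and capillary electrophoresis. Gain-of-signal fitted versus DMSO baseline.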

Measured: AC50

Chain of E-selectin (Homo sapiens) (P16581 whole entry, looked up): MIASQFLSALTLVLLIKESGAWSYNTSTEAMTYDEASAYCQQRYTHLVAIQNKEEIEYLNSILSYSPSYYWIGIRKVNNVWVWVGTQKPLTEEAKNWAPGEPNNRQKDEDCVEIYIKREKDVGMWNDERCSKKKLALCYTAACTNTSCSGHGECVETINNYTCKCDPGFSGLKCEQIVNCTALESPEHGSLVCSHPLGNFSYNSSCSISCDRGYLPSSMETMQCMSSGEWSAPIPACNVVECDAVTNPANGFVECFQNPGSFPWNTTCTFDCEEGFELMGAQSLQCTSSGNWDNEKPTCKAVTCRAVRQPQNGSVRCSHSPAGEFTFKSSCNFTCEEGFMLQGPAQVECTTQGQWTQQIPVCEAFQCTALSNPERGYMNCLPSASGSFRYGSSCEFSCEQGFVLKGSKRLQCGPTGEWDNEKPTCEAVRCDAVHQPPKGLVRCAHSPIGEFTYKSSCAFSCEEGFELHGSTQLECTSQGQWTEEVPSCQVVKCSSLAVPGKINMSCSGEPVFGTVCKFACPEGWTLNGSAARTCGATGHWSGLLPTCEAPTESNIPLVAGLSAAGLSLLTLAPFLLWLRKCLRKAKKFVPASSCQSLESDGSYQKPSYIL

O=Nc1ccc(O)cc1
inactive: [1] | [2] | [3] | [4] | [5] | [6]

CCCCC(CC)COCC1CO1 (stereo unspecified)
inactive: [1] | [2] | [3] | [4] | [5] | [6]

CCCCC(CC)COC(=O)c1ccccc1O (stereo unspecified)
active: [1] 10 µM | [3] 15.9 µM | [4] 16.2 µM | [5] 18.1 µM | [6] 10 µM
inactive: [7] | [8] | [9] | [2]

CCCCC/C=C\C/C=C\CCCCCCCC(=O)OC
inactive: [7] | [8] | [4] | [6]
active: [1] 29.6 µM | [2] 20 µM | [3] 34.4 µM | [5] 28.7 µM

CNC(=S)N(C)C
inactive: [7] | [9]

CCCOCCOCCOCCO
inactive: [7] | [9]

COCCCOCCCOC
inactive: [7] | [9]

O=C1CCCC1
inactive: [7] | [9] | [10]

CCCCCCC1(C)CCC(=O)O1 (stereo unspecified)
inactive: [7] | [9]

O=C1C=CC(=O)O1
inactive: [7] | [9]

COC(=O)c1ccccc1OC
inactive: [7] | [9]

[Cl][Nd]([Cl])[Cl]
inactive: [7] | [9] | [10]

c1ccc2c(c1)ccc1cc3c(ccc4ccccc43)cc12
not listed: [10]
inactive: all other assays above

COc1ccc2nc(N)sc2c1
not listed: [9] | [10]
inactive: all other assays above

CC=CCO
inactive: [7] | [9] | [10]

Cc1cc(C)c(C)c(C)c1
inactive: [7] | [9] | [10]

CN(C)c1ccc(C(=N)c2ccc(N(C)C)cc2)cc1
inactive: [7] | [9] | [10]

CCOc1nc(F)cc2nc(S(=O)(=O)Nc3c(Cl)cccc3C(=O)OC)nn12
inactive: all assays above

CCCCCCCCO[C@@H]1O[C@H](CO)[C@@H](O)[C@H](O)[C@H]1O
inactive: [7] | [8] | [10]

CC[C@H]1OC(=O)[C@H](C)[C@@H](O[C@H]2C[C@@](C)(OC)[C@@H](O)[C@H](C)O2)[C@H](C)[C@@H](O[C@@H]2O[C@H](C)C[C@H](N(C)C)[C@H]2O)[C@](C)(O)C[C@@H](C)C(=NOCOCCOC)[C@H](C)[C@@H](O)[C@]1(C)O
inactive: [7] | [9]

C=C[Si](C)(C)O[Si](C)(C)C=C
inactive: [7] | [8] | [10]

Cc1ccc(C(C)(C)C)cc1
inactive: [7] | [9] | [10]

Nc1ccc(Cl)cc1Cl
inactive: [7] | [9]

CCC(CO)CO
inactive: [7] | [9] | [10]

CC1=NN(c2cc(S(=O)(=O)O)ccc2Cl)C(=O)C1N=Nc1ccccc1 (stereo unspecified)
inactive: [7] | [8] | [10]

COC(=O)/C=C\C(=O)O
inactive: [7] | [9]

CO[Si](CCC1CCC2OC2C1)(OC)OC (stereo unspecified)
inactive: [7] | [8] | [10]

CCN(CC#N)c1cccc(C)c1
inactive: [7] | [9]

NC(=O)NNC(N)=O
inactive: [7] | [8] | [10]

CC(C)=CCC/C(C)=C\C#N
inactive: [7] | [9]

CCOC(=O)c1ccc(N(C)C)cc1
inactive: [7] | [9]

C[Si](C)(C)O[Si](O)(O)O
inactive: [7] | [9]

C1=CCCC1
inactive: [7] | [9] | [10]

O=C1C(N(CO)C(=O)NCO)N(CO)C(=O)N1CO (stereo unspecified)
inactive: [7] | [9]

O=S(=O)(O)c1cc(S(=O)(=O)O)c2ccc3c(S(=O)(=O)O)cc(S(=O)(=O)O)c4ccc1c2c43
inactive: [7] | [9]

CCCc1ccc(OC)cc1
inactive: [7] | [9]

CCCCCCCC(C)=O
inactive: [7] | [9] | [10]

CC=C1CC2C=CC1C2 (stereo unspecified)
inactive: [7] | [8] | [10]

C=CC(=O)NC(C)(C)CS(=O)(=O)O
inactive: [7] | [9]

CCCCCc1ccc(Cl)cc1
inactive: [7] | [9]

O=CC1CC1
inactive: [7] | [10]

CN(C)CCCN(C)C
inactive: [8]

CC(=O)[C@H]1[C@H](C#N)C[C@H]2[C@@H]3CC=C4C[C@@H](O)CC[C@]4(C)[C@H]3CC[C@@]21C
inactive: [7] | [10]

C=C[C@](C)(O)CC[C@@H]1[C@@]2(C)CCCC(C)(C)[C@@H]2CC[C@@]1(C)O
inactive: [8]

C=CC(=O)OCCC(=O)O
inactive: [7] | [10]

Cc1cccc(OCCOc2cccc(C)c2)c1
inactive: [8]
